Here are results for 30 molecules from PubChem BioAssay (NCI).

Test in all cases: NCI-60 one-dose screen, 48 h (100 = growth as untreated, 0 = no growth, -100 = all killed)
What all share (conditions): 10 µM unless noted

The subject of assay [1] is EKVX NSCLC.
The subject of assay [2] is SN12C renal.
In assay [3] the test system is UO-31 renal.
In assay [4] the test system is TK-10 renal.
In assay [5] the test system is ACHN renal.
In assay [6] the test system is CAKI-1 renal.
The subject of assay [7] is A498 renal.
In assay [8] the test system is CCRF-CEM leukemia.
Assay [9] concerns MOLT-4 leukemia.
For assay [10], the system named is SK-MEL-2 melanoma.

Compounds without any hit were thinned out: in the full panel of roughly 83,000, 20% have a hit.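 A percent growth of 40 corresponds to 60% growth inhibition; 0 means no net growth; -100 means all cells died. Active threshold: below 10.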 A number with no mark means an inactive call. Activity calls are given as the source filed them.

For the molecule `O=C(Nc1ccccc1)C(CCCCN1C(=O)c2ccccc2C1=O)N1C(=O)c2ccccc2C1=O` (stereo unspecified), the growth in assay [1] was 105%; in assay [2], 102%; in [3], 84.3%; in [4] it was 105%; in assay [5] it was 103%; in assay [6], 105%. The growth in assay [7] was 99.1%; in assay [8], 100%; in assay [9], 96.5%.

As for `Cc1ccc(CSCc2ccc(C(=O)NC3CC3)o2)cc1`, the growth in assay [10] was 75.6%; in assay [2] it was 83.2%; in assay [4], 90.6%; in [5] it was 63.1%; in assay [6], 64.5%; in [7] it was 53.3%. The growth in assay [8] is 62.1%; in assay [9], 62.6%.

`CCCN(CCC)CC(O)COc1ccccc1C(=O)Nc1ccccc1` (stereo unspecified): the growth in assay [10] is 58%; in assay [2], 81.6%; in [4], 111%; in assay [5] it was 77.2%; in assay [6], 57.5%; in assay [7] it was 53.9%. Also, the growth in assay [8] is 71.2%; in assay [9] it was 78%.

For `CC1(C)C(N(O)C(=O)Nc2ccc(Cl)cc2)N(c2ccc(Cl)cc2)C(=O)N1CC(=O)N/N=C/C=C/c1ccc([N+](=O)[O-])o1` (stereo unspecified), the growth in assay [1] was 29.8%; in assay [2] it was -21.4% (active); in [3] it was 12.8%; in [4], 4.58% (active); in assay [5] it was 9.18% (active); in [6], 68%. In [9], the growth is -21.5% (active).

For `O=C(NCC(c1ccsc1)N1CCCCCC1)c1ccc(C(F)(F)F)cc1` (stereo unspecified), the growth in assay [10] is 94.3%; in [2], 96.8%; in assay [4], 94.5%; in assay [6], 85%; in assay [7], 89.4%; in assay [8], 96.2%. The growth in [9] is 78.2%.

With `Cc1cccc(C(=O)O)n1`, the growth is 93.9% in assay [1]; 102% in assay [2]; 72.3% in assay [3]; 109% in [4]; 102% in [5]; 69.8% in assay [6]. Also, the growth in assay [7] was 116%; in assay [8], 146%; in assay [9], 94.2%.

`O=[N+]([O-])c1cccc([I+]c2ccccc2)c1`: the growth was 76.1% in assay [10]; 52.4% in assay [2]; 43.6% in assay [3]; 67.5% in assay [4]; 46% in assay [6]; 40.5% in assay [7]. In addition, the values for the growth in assay [8] and in [9] were 15.8% and 12.6%, respectively.

For the molecule `CS(=O)(=O)Nc1cc(-c2cc3ncc(C#N)c(Nc4ccc(Oc5ccccc5)c(Cl)c4)c3s2)cnc1Cl`, the growth is 58.1% in assay [1]; 45.7% in [2]; 22.6% in assay [3]; 45.4% in [4]; 39.2% in [5]; 19.4% in assay [6]. For the same molecule, the values for the growth in assay [7], in assay [8] and in assay [9] were -15.2% (active), 38.3% and 36.9%, respectively.

As to `O=C(Cc1ccc(Nc2ccnc(C(F)(F)F)c2)cc1)N/N=C/c1ccccc1O`, the growth was 25.7% in assay [1]; 36.1% in assay [2]; 0.112% (active) in assay [3]; 22.7% in [4]; 4.09% (active) in assay [5]; 32.3% in assay [6]. In addition, the growth in [7] was 145%; in [9], 64.4%.

For the molecule `Cc1cc(N=Nc2ccc(-c3ccc(N=Nc4ccc(O)c(C(=O)O)c4)cc3)cc2)c(N)c(N=Nc2ccc(C(=O)O)cc2)c1N`, the growth is 91.8% in assay [10]; 91% in assay [2]; 134% in assay [4]; 80.3% in [5]; 86% in [6]; 101% in [7]. Besides, the growth in assay [9] is 90.1%.

`Cc1nc2c(-c3cnc(N)nc3)nc(N3CCOCC3)nc2n1C(C)C`: the growth in assay [1] is 9.04% (active); in assay [2] it was 12.8%; in [3], -12.1% (active); in assay [4] it was -33% (active); in assay [5], 2.76% (active); in assay [6], 0.604% (active). Further, the results for the growth in [7] and in assay [9] were -39.2% (active) and 6.75% (active), respectively.

Take `O=C(C(Br)C(Br)c1ccccc1)C(Br)C(Br)c1ccccc1` (stereo unspecified): the growth in assay [10] is -28.7% (active); in assay [2] it was -30.5% (active); in assay [3] it was -96.6% (active); in [4], -87.9% (active); in assay [7], 84.6%; in assay [8], -43.8% (active). In addition, the growth in assay [9] is -43.4% (active).

As for `O=C(O)Cn1ccc2ccccc21`, the growth in assay [1] was 102%; in assay [2], 113%; in [3], 76.4%; in assay [4] it was 153%; in [5] it was 99.9%; in assay [7], 110%. In addition, the growth in assay [8] was 98.4%.

Consider `CCc1ccc2c(c1)N(CCO)C1=C(C(=O)OC1)C2c1cccc(Br)c1` (stereo unspecified), for which the growth in assay [1] was 47.4%; in assay [2], 53.5%; in assay [3], 34%; in assay [4], 45.4%; in [5], 47.4%; in assay [6], 26.1%. The growth in [7] is 2.81% (active); in [8], 11.9%; in assay [9] it was 19.3%.

For the molecule `NC(=S)N/N=C(/c1cccs1)C1CC1`, the growth in assay [10] is 160%; in assay [2], 82.6%; in assay [4], 124%; in assay [5] it was 83.9%; in [6] it was 98.8%; in assay [7], 106%. Further, the growth in assay [9] was 29.2%.

`Cc1ccccc1CNc1ncnc2[nH]ncc12`: the growth was 71.6% in [1]; 112% in [2]; 37% in [3]; 83.8% in assay [4]; 87.2% in assay [5]; 69% in assay [6]. Moreover, the growth is 93.9% in assay [7], 146% in assay [8] and -58.2% (active) in assay [9].

For `CC(=O)OC1Oc2cc(C)c(C)cc2-c2oc(=O)c(-c3cc4ccccc4oc3=O)cc21` (stereo unspecified), the growth in assay [1] was 115%; in assay [2], 114%; in assay [3], 96.2%; in assay [4], 156%; in assay [5], 71.9%; in [7], 75%. Moreover, in assay [8], the growth is 94%.

In the case of `O=c1cc(N2CCOCC2)oc2c(-c3ccc4c(c3)OCCO4)csc12`, the growth in assay [1] is 9.76% (active); in assay [2], 20.2%; in assay [3], 1% (active); in assay [4], -14.5% (active); in assay [5], 6.19% (active); in [7], -41% (active). The growth in [8] is 28%; in [9] it was 4.69% (active).

With `Cc1cc(O)ccc1C1=NN(c2ccc(S(N)(=O)=O)cc2)C(=O)CC1`, the growth in assay [1] is 52.6%; in assay [2], 70.7%; in [3], 65.4%; in [4] it was 114%; in assay [5], 77.6%; in assay [7], -2.97% (active). Also, the growth in assay [8] was 46.2%.

For the molecule `CC(C)NCCCCCNc1cc(O)cc2cccnc12`, the growth in [1] is -8.81% (active); in [2], 59%; in assay [3], 88.4%; in assay [4], 124%; in assay [5] it was 102%; in assay [7], 79.1%. For the same molecule, the growth in [8] was 94.3%; in assay [9] it was 16%.

In the case of `CC(=O)OC1Oc2cc(C)c(C)cc2-c2oc(=O)c(-c3ccc(F)cc3)cc21` (stereo unspecified), the growth is 81.7% in [1]; 83.2% in [2]; 62.2% in assay [3]; 120% in assay [4]; 89.5% in assay [5]; 47.9% in assay [7]. Further, in assay [8], the growth is 36%.

As for `CCCc1n(Cc2ccc3ccccc3n2)cc[n+]1Cc1ccc2ccccc2n1`, the growth was 58.1% in assay [1]; 9.65% (active) in assay [2]; 86.5% in assay [3]; 62.1% in assay [4]; 98.1% in [5]; 35.4% in assay [7]. Also, the growth in assay [8] is 36.2%; in [9] it was 23.2%.

`COc1cc(/C=C/c2ccc3c(Br)cc(Br)c(O)c3n2)ccc1O`: the growth in assay [1] is 23.1%; in assay [2], 52.8%; in assay [3] it was 0.12% (active); in assay [4], 30.3%; in assay [5], 22%; in [7], -4.9% (active). Further, the growth in assay [8] is -24.5% (active).

`O=C(C(=O)c1cccnc1)c1cccnc1`: the growth in assay [1] is 110%; in assay [2], 107%; in [3], 105%; in assay [4], 158%; in [5] it was 110%; in assay [7] it was 55.6%. In addition, the growth in assay [8] is 120%.

On to `CNC(=O)c1cc(Oc2ccc(NC(=O)c3[nH]c(SC)nc3-c3ccc(F)cc3)cc2)ccn1`, for which the growth in [1] is 63.7%; in [2], 39.2%; in assay [3], 60.5%; in [4], 88.3%; in [5], 39.8%; in [7], 61.1%. For the same molecule, the growth in assay [8] was 85.3%; in assay [9], 38.4%.

As to `Cc1n(Cc2ccc3ccccc3n2)cc[n+]1Cc1ccc2ccccc2c1`, the growth in assay [1] was 48.3%; in [2], 1.98% (active); in assay [3] it was 81%; in assay [4], 37.8%; in assay [5], 88.5%; in [7] it was -2.15% (active). The growth in assay [8] was 16.3%; in [9], 5.13% (active).

In the case of `N#Cc1c(NN)n(C2OC(CO)C(O)C2O)c2ncnc(N)c12` (stereo unspecified), the growth was -0.0983% (active) in [1]; 16.1% in assay [2]; -23.5% (active) in assay [3]; 11.2% in [4]; 7.45% (active) in assay [5]; -17.8% (active) in assay [7]. In addition, in assay [8], the growth was -22.3% (active).

As to `COc1cccc(OCC(O)CN2CCN(c3ccccc3)CC2)c1` (stereo unspecified), the growth was 103% in assay [1]; 105% in assay [2]; 96.3% in assay [3]; 151% in [4]; 109% in assay [5]; 90.6% in assay [7]. The growth in assay [8] was 121%.

Take `CCOC(=O)C(=CNc1ccccc1Cl)C(=O)OCC`: the growth in [1] was 106%; in assay [2], 101%; in assay [3] it was 89.1%; in [4], 99.3%; in assay [5] it was 79.2%; in [7] it was 5.74% (active). Besides, the growth in assay [8] is 85.8%.

Turning to `CC(=O)c1cc(C(=O)c2ccc3c(c2)Sc2ccccc2N3)c2c(C)cccn12`, the growth in assay [1] is 38.1%; in [2], 35.5%; in assay [3], 34.1%; in assay [4], 56.9%; in assay [5], 32.4%; in [7], -5.33% (active). Moreover, the figures for the growth in assay [8] and in [9] were 16.3% and 12%, respectively.
